Only a selection was taken, and hits are over-represented in it overall.
ST2 inh: inhibitors of human ST2 (IL1RL1) binding to IL-33, primary screen, biochemical, AlphaLISA; AlphaLISA ST2-Fc/biotin-IL-33 interaction, 1 h; actives 2.3% (n = 78,000); inhibition, % for hits at 17 µM; AID 1259354, 2018; Interleukin-1 receptor-like 1 (Homo sapiens), Q01638; in the data active = inhibition above about 30%
Target sequence (Q01638 whole entry, looked up): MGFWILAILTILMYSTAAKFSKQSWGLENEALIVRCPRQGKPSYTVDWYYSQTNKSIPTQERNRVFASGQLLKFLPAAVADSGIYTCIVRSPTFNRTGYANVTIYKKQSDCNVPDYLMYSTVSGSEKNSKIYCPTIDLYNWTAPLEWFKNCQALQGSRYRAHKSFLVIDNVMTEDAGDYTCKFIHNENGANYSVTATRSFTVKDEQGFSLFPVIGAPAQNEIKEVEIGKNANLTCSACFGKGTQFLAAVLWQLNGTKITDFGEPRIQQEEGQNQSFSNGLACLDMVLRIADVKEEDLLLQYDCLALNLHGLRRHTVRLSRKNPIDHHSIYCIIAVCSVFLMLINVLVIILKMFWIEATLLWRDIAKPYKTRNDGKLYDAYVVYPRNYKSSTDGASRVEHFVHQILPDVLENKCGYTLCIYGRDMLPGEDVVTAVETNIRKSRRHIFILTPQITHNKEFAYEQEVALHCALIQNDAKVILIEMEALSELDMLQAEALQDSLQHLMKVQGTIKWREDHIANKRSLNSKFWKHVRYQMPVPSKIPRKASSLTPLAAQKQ
Numbers stand for hits; i = inactive.

SMILES | ST2 inh
CCOC(=O)CSc1nc2c(c(=O)n1-c1ccc(C)cc1)SCC2 | i
COc1ccc2nc3oc(C(=O)Nc4ccc5c(c4)OCCO5)cc3cc2c1 | 36%
Cc1ccc(S(=O)(=O)N2CCN(S(=O)(=O)c3ccccc3)C2)cc1[N+](=O)[O-] | i
O=C(O)CCCc1c[nH]c2ccccc12 | i
COc1ccc(N(CC(=O)Nc2ccc(Br)cc2)S(C)(=O)=O)cc1OC | i
O=C1NC(=Nc2ccccc2)S/C1=C/c1cc(Br)ccc1O | 36%
CC(=O)Nc1ccc(Nc2nc(C)cc(Nc3ccccc3)n2)cc1 | i
Cc1nn(-c2ccccc2)c2c1C(c1cccnc1)C(C#N)=C(N)O2 (stereo not drawn) | i
Cn1c(=NC(=O)CSCC(=O)NC2CCCCC2)sc2ccccc21 | i
CCOC(=O)C1CCN(C(=O)COc2ccc3c(c2)C(=O)CC(C)(C)O3)CC1 | i
O=c1[nH]c2ccc(N=Cc3cc(O)ccc3Br)cc2[nH]1 | i
O=C1c2cccc([N+](=O)[O-])c2C(=O)N1c1cccc(C(F)(F)F)c1 | i
COc1ccc(C)cc1NC(=O)c1ccc(N(C)S(=O)(=O)c2ccccc2)cc1 | i
CCN1CCN(C(=O)c2cn(CC(C)C)c(=O)c3c2c2ccccc2n3C)CC1 | i
CCCn1nc(C)c2c1NC(=O)CC2c1ccc(S(=O)(=O)NC)cc1 (stereo not drawn) | i
COc1ccc(N/C(C)=C(\C#N)C(N)=O)cc1 | i
CCc1ccc(N2C(=O)Nc3cc(Cl)c(Cl)cc3N2O)cc1 | i
Clc1nc(N2CCCCC2)nc(N2CCOCC2)n1 | i
O=C1NC(=Nc2ccccc2)c2c1cccc2[N+](=O)[O-] | i
Oc1ccccc1-c1nc2ccccc2[nH]1 | i
Cc1ccccc1-c1c(C(F)(F)F)oc2c(C)c(O)ccc2c1=O | i
COc1ccc(CNC(=O)c2cc3cc4ccc(OC)cc4nc3s2)cc1 | 38%
Cc1cc(NC(c2cccc([N+](=O)[O-])c2)c2ccc3cccnc3c2O)no1 (stereo not drawn) | 33%
CN(C)c1ccc(/C=C2/SC(=Nc3ccccc3Cl)NC2=O)cc1 | 39%
Cc1ccc(N2NC(=O)/C(=C/c3ccc(Cl)cc3Cl)C2=O)cc1Cl | i
SMILES | ST2 inh
O=C1CC(N2CCOCC2)C(=O)N1c1ccc(Br)cc1Br (stereo not drawn) | i
CC(=O)N(CN1C(=O)c2ccccc2C1=O)c1cccc(C)c1 | i
CCSc1nc2c(cc1C#N)CCCC2 | i
O=S1(=O)N=C(Nc2cccc(O)c2)c2ccccc21 | i
CCN(CC)/C(=C\C(=O)c1ccc([N+](=O)[O-])cc1)c1ccccc1 | 31.0%
COc1ccc2cc(-c3nc4ccccc4[nH]3)c(=Nc3ccc(C(N)=O)cc3)oc2c1 | 35%
Cc1ccc(-c2nnc(-c3ccc(Cl)cc3)o2)cc1 | i
CCOc1ccc2sc(C=NC3CCCCC3)c(O)c2c1 | 41%
O=C(c1ccc(F)cc1)n1cnc2ccccc21 | i
CC1CCCN(c2nc(Nc3ccccc3F)nc(Oc3ccc(F)cc3)n2)C1 (stereo not drawn) | i
CCSC1=N/C(=C\c2ccc(C)s2)C(=O)S1 | 57.0%
CC(C)CN1C(=O)c2ccc(C(=O)c3ccc(C(=O)O)cc3)cc2C1=O | i
c1ccc(-c2nnc(-c3cccnc3)o2)cc1 | i
COc1cc(SC)ccc1C(=O)Nc1cccc(F)c1 | i
COc1cc(CN2CCN(c3ccccc3C)CC2)cc([N+](=O)[O-])c1O | 89%
CCc1nc(NCCN(CC)CC)c(C#N)c2c1CCCC2 | i
COc1ccc2nc(N=C(N)NC(=O)Nc3ccccc3)nc(C)c2c1 | i
COc1cccc(C2C3=C(CCCC3=O)Nc3nc(SCc4ccccc4F)[nH]c(=O)c32)c1 (stereo not drawn) | i
O=C(NCC1CCCN(C(=O)c2ccc3[nH]ccc3c2)C1)c1ccccc1Cl (stereo not drawn) | i
O=C(Nc1nc(-c2cc3ccccc3oc2=O)cs1)c1ccccc1Br | i
Cc1cc(C(=O)N2CCc3onc(-c4ccccc4)c3C2)nc(C)n1 | i
C=C(C)COc1cccc(C(=O)N2CCCN(C(=O)C3CCCO3)CC2)c1 (stereo not drawn) | i
Cc1nc2ccc3nc(NC(=O)c4ccccc4Br)sc3c2s1 | i
O=S(=O)(c1ccc([C@@H]2Nc3ccc(Br)cc3[C@@H]3C=CC[C@@H]32)cc1)N1CCOCC1 | i
CCCC(C)c1nnc(NC(=O)c2cc(C)[nH]c(=O)c2)s1 (stereo not drawn) | i
SMILES | ST2 inh
COc1ccc(C(=O)NCC(=O)O)cc1 | i
O=C(Nc1cccc(OCc2cc(=O)n3cc(Cl)ccc3n2)c1)c1ccco1 | i
O=C(CC(=O)c1ccc([N+](=O)[O-])cc1)c1ccccc1 | i
O=C(O[n+]1ccc(N2CCOCC2)cc1)N(c1ccccc1)c1ccccc1 | i
CCc1ccc(-c2cn3c(C(=O)N4[C@@H]5CC[C@H]4CNC(=O)C5)csc3n2)cc1 | 36%
COc1cccc2cc(C(=O)NC(C)=O)c(=Nc3ccc(C(F)(F)F)cc3)oc12 | i

Screening results (PubChem)
